Here are results for 8 compounds from PubChem BioAssay (NCI).

Among the test systems are NCI-H226 lung; NCI-H322M lung; HOP-62 NSCLC; NCI-H460 lung; HOP-92 NSCLC; NCI-H522 lung; A549/ATCC NSCLC; 786-0 renal; COLO 205 colon; DU-145 prostate; K-562 leukemia; MALME-3M melanoma; MDA-MB-231 breast; RXF 393 renal; SF-268 CNS; SF-295 CNS; SF-539 CNS; UACC-257 melanoma; M14 melanoma.
What all share (assay): NCI-60 one-dose screen, 48 h (100 = growth as untreated, 0 = no growth, -100 = all killed)
Holding throughout (details): 10 µM unless noted

Structures are written as SMILES. Compounds without any hit were thinned out: in the full panel of roughly 83,000, 20% have a hit.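 The endpoint reported here, percent growth, reads 100 for growth as untreated, 0 for no net growth and -100 for all cells dead.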 Values without a mark were called inactive. Active and inactive are the calls of the source. Rule for the calls: active = growth percent below 10; inactive = the rest.

As for `C=C(c1ccc(C(=O)O)cn1)c1cc2c(cc1C)C(C)(C)CCC2(C)C`, the growth with NCI-H226 lung was 81%; in the assay with NCI-H322M lung, 108%; with HOP-62 NSCLC, 87.3%; in the assay on NCI-H460 lung it was 92.4%; with HOP-92 NSCLC, 71.5%; in the assay on NCI-H522 lung, 65.4%. Further, the growth is 57.3% with A549/ATCC NSCLC; 114% in the assay with 786-0 renal; 109% in the assay with COLO 205 colon; 93.7% in the assay on DU-145 prostate; 92.3% in the assay on K-562 leukemia; 76.9% in the assay on MALME-3M melanoma. Besides, the growth is 93.8% with MDA-MB-231 breast; 102% with RXF 393 renal; 76.5% in the assay on SF-268 CNS; 83.2% in the assay with SF-295 CNS; 86.3% in the assay with SF-539 CNS; 84% in the assay with UACC-257 melanoma. In the assay on M14 melanoma, the growth is 88.5%.

As to `CC(C)c1ccc(C(=O)Nc2sc3cc(O)ccc3c2C#N)cc1`, the growth is 58.2% in the assay with NCI-H226 lung; 61.7% in the assay on NCI-H322M lung; 41.1% in the assay on HOP-62 NSCLC; 23% in the assay with NCI-H460 lung; 79.2% in the assay with HOP-92 NSCLC; 54.2% with NCI-H522 lung. The growth was 44.6% in the assay on A549/ATCC NSCLC; 31.2% in the assay with 786-0 renal; 91.8% with COLO 205 colon; 50.5% with DU-145 prostate; 13.8% in the assay on K-562 leukemia; 39.2% in the assay with MALME-3M melanoma. The growth in the assay with MDA-MB-231 breast was 46.3%; in the assay on RXF 393 renal it was 45.2%; with SF-268 CNS, 44.8%; with SF-295 CNS, 22.2%; in the assay on SF-539 CNS it was 32.5%; in the assay with UACC-257 melanoma, 51.3%. Moreover, the growth with M14 melanoma was 5.43% (active).

Consider `CCN(C(=O)N1CCN(c2cc3c(cc2F)c(=O)c(C(=O)O)cn3C2CC2)CC1)c1nc(-c2ccc(C)cc2)cs1`, for which the growth in the assay with NCI-H226 lung is 3.21% (active); in the assay on NCI-H322M lung, 10.3%; in the assay on HOP-62 NSCLC it was 5.92% (active); in the assay with NCI-H460 lung, 8.41% (active); with HOP-92 NSCLC it was -12% (active); in the assay on NCI-H522 lung it was 3.2% (active). Moreover, the growth in the assay on A549/ATCC NSCLC was 16.1%; in the assay on 786-0 renal, 15.6%; in the assay on COLO 205 colon, -21.2% (active); in the assay with DU-145 prostate, 23.6%; with K-562 leukemia, 16%; with MALME-3M melanoma it was 14.7%. Also, the growth in the assay with MDA-MB-231 breast was 6.79% (active); in the assay on RXF 393 renal, 21.8%; in the assay on SF-268 CNS, 21%; in the assay with SF-295 CNS, -3.48% (active); with SF-539 CNS, 20.2%; in the assay on UACC-257 melanoma, 14.6%. For the same compound, the growth in the assay with M14 melanoma was 19.6%.

In the case of `O=C(Nc1ccc(F)cc1)Nc1ccccc1CNc1nc(Nc2ccc(OCCN3CCCC3)cc2)ncc1Cl`, the growth was 99.1% in the assay on NCI-H226 lung; 89.1% with NCI-H322M lung; 51.3% in the assay on HOP-62 NSCLC; 9.85% (active) in the assay on NCI-H460 lung; 52.2% in the assay with HOP-92 NSCLC; 37% with NCI-H522 lung. The growth with A549/ATCC NSCLC is 38.2%; in the assay with 786-0 renal, -16.3% (active); in the assay on COLO 205 colon, 0.109% (active); with DU-145 prostate, 47%; in the assay on K-562 leukemia it was 2.99% (active); with MALME-3M melanoma, -29.3% (active). Further, the growth was -30.9% (active) with MDA-MB-231 breast; -50% (active) with RXF 393 renal; 56.5% in the assay on SF-268 CNS; 82.3% in the assay on SF-295 CNS; -74.7% (active) in the assay on SF-539 CNS; 5.96% (active) with UACC-257 melanoma. The growth with M14 melanoma is -39.2% (active).

As for `COc1ccc(/C=C/C(=O)c2ccc(NC(=O)CSc3nnc(-c4cc(-c5ccccc5)nc5ccccc45)n3-c3ccccc3)cc2)cc1`, the growth in the assay with NCI-H226 lung was 102%; in the assay on NCI-H322M lung, 99.6%; in the assay on HOP-62 NSCLC it was 97.3%; in the assay on NCI-H460 lung, 107%; in the assay with HOP-92 NSCLC, 84.9%; in the assay on NCI-H522 lung, 83.9%. Besides, the growth in the assay on A549/ATCC NSCLC is 97.9%; in the assay on 786-0 renal, 95.4%; with COLO 205 colon, 110%; in the assay on DU-145 prostate it was 94.9%; in the assay with K-562 leukemia it was 88.8%; in the assay on MALME-3M melanoma, 98%. For the same compound, the growth in the assay with MDA-MB-231 breast was 87.3%; in the assay on RXF 393 renal it was 103%; with SF-268 CNS, 98.3%; in the assay with SF-295 CNS it was 103%; in the assay on SF-539 CNS, 97.8%; with UACC-257 melanoma it was 105%. The growth with M14 melanoma is 99%.

In the case of `CCCCCn1sc(=O)n(Cc2ccc(CNC(=O)OCc3ccc4c(Cl)cc(Cl)c(O)c4n3)cc2)c1=O`, the growth in the assay on NCI-H226 lung was 65.8%; in the assay on NCI-H322M lung, 55.7%; with HOP-62 NSCLC, 41.7%; in the assay with NCI-H460 lung, 27.1%; in the assay on HOP-92 NSCLC, 76.2%; in the assay on NCI-H522 lung it was 66.1%. Moreover, the growth was 49.7% with A549/ATCC NSCLC; 61.2% with 786-0 renal; 106% with COLO 205 colon; 63.9% in the assay with DU-145 prostate; 45.8% with K-562 leukemia; 70.4% in the assay with MALME-3M melanoma. Besides, the growth in the assay with MDA-MB-231 breast was 75.6%; in the assay with RXF 393 renal, 32.5%; in the assay with SF-268 CNS, 66.6%; with SF-295 CNS, 35.1%; in the assay on SF-539 CNS it was 77.1%; in the assay on UACC-257 melanoma, 87.9%. The growth with M14 melanoma is 58.8%.

Take `Cc1ccc(/C=C/C(=O)c2ccc(NC(=O)CSc3nc4c([nH]3)c(=O)n(C)c(=O)n4C)cc2)c(C)c1`: the growth in the assay on NCI-H226 lung is 47.2%; with NCI-H322M lung, 71.3%; in the assay on HOP-62 NSCLC, 20.4%; with NCI-H460 lung it was 24.5%; with NCI-H522 lung, 32.5%; in the assay with A549/ATCC NSCLC, 33.6%. The growth in the assay with 786-0 renal is 36%; with COLO 205 colon, 84.8%; in the assay with DU-145 prostate, 40.1%; in the assay with K-562 leukemia it was 55.9%; in the assay with MALME-3M melanoma, 58.7%; in the assay with MDA-MB-231 breast it was 5.32% (active). For the same compound, the growth in the assay on RXF 393 renal is -3.94% (active); in the assay with SF-268 CNS, 46.2%; with SF-295 CNS it was 47.6%; in the assay on SF-539 CNS, 55.1%; in the assay with UACC-257 melanoma, 62%; with M14 melanoma, 56.8%.

Consider `CC1(C)CC2=C3C=C[C@@H]4[C@@]5(C)CC[C@H](O)C(C)(C)[C@@H]5CC[C@@]4(C)[C@]3(C)CC[C@@]2(C(=O)O)CC1=O`, for which the growth in the assay with NCI-H226 lung is 32.3%; with NCI-H322M lung it was 55.1%; with HOP-62 NSCLC it was 50.9%; in the assay with NCI-H460 lung, 63.2%; in the assay with HOP-92 NSCLC it was -5.32% (active); with NCI-H522 lung, 51.2%. Besides, the growth in the assay with A549/ATCC NSCLC is 39.2%; with 786-0 renal, 21.1%; in the assay with COLO 205 colon, 67%; in the assay on DU-145 prostate it was 84.1%; with K-562 leukemia, 57.5%; in the assay on MALME-3M melanoma, 15.9%. In addition, the growth in the assay on MDA-MB-231 breast is 40.4%; in the assay on RXF 393 renal it was 21.8%; in the assay with SF-268 CNS, 35.4%; with SF-295 CNS, 47.3%; in the assay on SF-539 CNS it was 60%; in the assay with UACC-257 melanoma, 20.9%. The growth in the assay with M14 melanoma is 30.3%.
